Assays:
[1] = target: T1, Ephrin type-A receptor 3 (Homo sapiens) (UniProt P29320); details: at 10 µM
T1 sequence (whole entry): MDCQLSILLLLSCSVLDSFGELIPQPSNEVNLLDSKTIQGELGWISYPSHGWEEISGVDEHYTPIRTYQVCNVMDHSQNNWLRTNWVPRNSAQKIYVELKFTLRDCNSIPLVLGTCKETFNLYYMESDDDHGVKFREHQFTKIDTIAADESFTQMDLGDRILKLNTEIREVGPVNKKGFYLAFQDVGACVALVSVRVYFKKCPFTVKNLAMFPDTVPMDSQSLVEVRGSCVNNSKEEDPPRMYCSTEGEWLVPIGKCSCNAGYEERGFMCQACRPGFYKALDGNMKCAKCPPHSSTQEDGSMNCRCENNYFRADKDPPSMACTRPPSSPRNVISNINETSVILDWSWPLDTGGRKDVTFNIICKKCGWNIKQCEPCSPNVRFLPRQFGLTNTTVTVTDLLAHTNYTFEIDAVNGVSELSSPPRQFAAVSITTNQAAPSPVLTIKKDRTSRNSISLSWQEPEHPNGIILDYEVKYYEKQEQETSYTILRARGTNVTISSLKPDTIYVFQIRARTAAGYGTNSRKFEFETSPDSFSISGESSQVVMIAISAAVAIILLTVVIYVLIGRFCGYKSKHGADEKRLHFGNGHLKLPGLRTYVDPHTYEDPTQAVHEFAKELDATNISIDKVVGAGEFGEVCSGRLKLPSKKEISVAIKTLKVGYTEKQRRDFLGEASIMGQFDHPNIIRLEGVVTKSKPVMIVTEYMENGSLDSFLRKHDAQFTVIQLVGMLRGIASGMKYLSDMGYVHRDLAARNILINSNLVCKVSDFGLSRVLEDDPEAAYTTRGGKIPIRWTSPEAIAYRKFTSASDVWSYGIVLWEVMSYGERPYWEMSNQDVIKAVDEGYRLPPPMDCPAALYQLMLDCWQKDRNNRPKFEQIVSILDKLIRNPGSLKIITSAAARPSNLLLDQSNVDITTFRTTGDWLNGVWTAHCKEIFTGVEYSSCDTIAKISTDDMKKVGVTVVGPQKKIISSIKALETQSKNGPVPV

[2] = target: Ephrin type-A receptor 5 (Homo sapiens) (UniProt P54756); details: at 1 µM
[3] = target: Ephrin type-A receptor 5 (Homo sapiens) (UniProt P54756); details: at 10 µM
[4] = target: Ephrin type-A receptor 7 (Homo sapiens) (UniProt Q15375); details: at 1 µM
[5] = target: Ephrin type-A receptor 7 (Homo sapiens) (UniProt Q15375); details: at 10 µM
[6] = target: T2, Ephrin type-A receptor 8 (Homo sapiens) (UniProt P29322); details: at 1 µM
T2 sequence (whole entry): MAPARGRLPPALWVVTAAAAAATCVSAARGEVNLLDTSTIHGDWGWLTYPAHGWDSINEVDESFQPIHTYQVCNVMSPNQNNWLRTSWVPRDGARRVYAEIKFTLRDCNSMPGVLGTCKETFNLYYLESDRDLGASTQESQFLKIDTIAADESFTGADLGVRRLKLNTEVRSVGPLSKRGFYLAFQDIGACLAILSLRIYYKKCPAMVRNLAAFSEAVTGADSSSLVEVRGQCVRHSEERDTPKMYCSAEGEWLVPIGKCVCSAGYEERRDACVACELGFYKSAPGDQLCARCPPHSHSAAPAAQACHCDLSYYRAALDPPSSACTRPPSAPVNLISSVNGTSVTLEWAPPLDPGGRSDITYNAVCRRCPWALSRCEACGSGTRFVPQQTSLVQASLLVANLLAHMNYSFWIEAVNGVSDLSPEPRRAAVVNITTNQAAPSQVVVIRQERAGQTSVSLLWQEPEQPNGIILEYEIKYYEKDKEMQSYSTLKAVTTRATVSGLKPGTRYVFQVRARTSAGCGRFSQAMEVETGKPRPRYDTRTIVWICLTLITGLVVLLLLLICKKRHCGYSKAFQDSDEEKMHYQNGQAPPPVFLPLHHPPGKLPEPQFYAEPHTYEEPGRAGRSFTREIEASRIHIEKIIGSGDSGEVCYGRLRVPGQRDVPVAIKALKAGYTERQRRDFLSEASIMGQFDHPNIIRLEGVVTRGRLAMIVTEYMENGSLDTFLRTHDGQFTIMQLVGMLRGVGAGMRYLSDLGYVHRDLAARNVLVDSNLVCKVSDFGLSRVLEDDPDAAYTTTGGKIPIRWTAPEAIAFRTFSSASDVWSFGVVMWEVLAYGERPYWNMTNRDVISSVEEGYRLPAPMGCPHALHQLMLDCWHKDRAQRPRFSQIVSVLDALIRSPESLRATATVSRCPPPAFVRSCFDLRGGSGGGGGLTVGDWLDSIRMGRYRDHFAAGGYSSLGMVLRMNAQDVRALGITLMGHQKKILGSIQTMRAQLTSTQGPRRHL

[7] = target: T2, Ephrin type-A receptor 8 (Homo sapiens); details: at 10 µM
[8] = target: T3, Ephrin type-B receptor 1 (Homo sapiens) (UniProt P54762); details: at 10 µM
T3 sequence (whole entry): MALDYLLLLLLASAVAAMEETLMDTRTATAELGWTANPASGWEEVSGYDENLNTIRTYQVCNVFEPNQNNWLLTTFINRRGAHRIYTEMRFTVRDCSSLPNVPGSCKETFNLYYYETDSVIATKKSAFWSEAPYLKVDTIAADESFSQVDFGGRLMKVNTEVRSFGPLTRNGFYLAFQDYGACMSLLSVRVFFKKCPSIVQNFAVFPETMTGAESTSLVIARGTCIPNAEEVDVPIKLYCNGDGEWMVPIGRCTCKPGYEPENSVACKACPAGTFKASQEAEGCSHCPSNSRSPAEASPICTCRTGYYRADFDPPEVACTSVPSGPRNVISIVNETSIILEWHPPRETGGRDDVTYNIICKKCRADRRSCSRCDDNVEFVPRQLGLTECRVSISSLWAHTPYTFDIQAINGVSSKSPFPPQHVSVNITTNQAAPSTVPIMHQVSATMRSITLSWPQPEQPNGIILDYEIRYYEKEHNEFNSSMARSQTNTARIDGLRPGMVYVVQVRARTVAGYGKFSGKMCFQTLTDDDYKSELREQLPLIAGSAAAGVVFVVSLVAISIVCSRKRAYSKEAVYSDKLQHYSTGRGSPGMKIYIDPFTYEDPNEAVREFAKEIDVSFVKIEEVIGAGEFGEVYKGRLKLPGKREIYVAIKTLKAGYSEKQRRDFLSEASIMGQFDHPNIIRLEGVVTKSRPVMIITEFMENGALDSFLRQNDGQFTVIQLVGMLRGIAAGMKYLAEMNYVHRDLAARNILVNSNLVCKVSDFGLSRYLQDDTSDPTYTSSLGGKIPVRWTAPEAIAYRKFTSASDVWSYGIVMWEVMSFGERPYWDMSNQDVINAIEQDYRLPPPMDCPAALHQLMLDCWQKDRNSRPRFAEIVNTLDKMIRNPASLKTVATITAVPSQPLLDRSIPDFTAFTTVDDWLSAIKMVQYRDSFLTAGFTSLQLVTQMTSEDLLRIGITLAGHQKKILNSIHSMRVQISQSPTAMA

[9] = target: T4, Ephrin type-B receptor 4 (Homo sapiens) (UniProt P54760); details: at 1 µM
T4 sequence (whole entry): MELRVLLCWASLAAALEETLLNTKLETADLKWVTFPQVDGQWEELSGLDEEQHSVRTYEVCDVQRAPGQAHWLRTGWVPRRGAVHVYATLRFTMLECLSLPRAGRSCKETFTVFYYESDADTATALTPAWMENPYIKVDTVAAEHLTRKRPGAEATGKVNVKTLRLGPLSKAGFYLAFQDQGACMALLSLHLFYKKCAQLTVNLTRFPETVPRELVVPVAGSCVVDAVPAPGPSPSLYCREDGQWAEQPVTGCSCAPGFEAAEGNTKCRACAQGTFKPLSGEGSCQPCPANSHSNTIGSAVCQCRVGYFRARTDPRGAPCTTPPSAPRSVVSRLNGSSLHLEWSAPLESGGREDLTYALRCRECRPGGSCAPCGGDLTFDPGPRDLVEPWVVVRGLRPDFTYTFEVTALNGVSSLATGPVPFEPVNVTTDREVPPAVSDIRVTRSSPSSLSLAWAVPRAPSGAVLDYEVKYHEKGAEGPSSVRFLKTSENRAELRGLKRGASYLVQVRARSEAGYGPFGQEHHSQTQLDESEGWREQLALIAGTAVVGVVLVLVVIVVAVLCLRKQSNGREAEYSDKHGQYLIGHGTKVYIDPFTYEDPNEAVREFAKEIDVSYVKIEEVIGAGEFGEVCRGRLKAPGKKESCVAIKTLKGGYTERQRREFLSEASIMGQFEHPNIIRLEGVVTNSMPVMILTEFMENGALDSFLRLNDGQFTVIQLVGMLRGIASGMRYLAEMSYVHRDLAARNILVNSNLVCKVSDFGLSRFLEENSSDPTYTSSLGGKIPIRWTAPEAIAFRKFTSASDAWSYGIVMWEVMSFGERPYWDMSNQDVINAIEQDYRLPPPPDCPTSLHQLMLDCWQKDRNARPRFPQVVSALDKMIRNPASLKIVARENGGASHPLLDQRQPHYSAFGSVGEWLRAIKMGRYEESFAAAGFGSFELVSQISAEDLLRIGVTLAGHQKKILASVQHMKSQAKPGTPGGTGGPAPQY

[10] = target: T4, Ephrin type-B receptor 4 (Homo sapiens); details: at 10 µM
[11] = target: Focal adhesion kinase 1 (Homo sapiens) (UniProt Q05397); details: at 1 µM
[12] = target: T3, Ephrin type-B receptor 1 (Homo sapiens); details: at 1 µM
[13] = target: T5, Ephrin type-B receptor 2 (Homo sapiens) (UniProt P29323); details: at 10 µM
T5 sequence (whole entry): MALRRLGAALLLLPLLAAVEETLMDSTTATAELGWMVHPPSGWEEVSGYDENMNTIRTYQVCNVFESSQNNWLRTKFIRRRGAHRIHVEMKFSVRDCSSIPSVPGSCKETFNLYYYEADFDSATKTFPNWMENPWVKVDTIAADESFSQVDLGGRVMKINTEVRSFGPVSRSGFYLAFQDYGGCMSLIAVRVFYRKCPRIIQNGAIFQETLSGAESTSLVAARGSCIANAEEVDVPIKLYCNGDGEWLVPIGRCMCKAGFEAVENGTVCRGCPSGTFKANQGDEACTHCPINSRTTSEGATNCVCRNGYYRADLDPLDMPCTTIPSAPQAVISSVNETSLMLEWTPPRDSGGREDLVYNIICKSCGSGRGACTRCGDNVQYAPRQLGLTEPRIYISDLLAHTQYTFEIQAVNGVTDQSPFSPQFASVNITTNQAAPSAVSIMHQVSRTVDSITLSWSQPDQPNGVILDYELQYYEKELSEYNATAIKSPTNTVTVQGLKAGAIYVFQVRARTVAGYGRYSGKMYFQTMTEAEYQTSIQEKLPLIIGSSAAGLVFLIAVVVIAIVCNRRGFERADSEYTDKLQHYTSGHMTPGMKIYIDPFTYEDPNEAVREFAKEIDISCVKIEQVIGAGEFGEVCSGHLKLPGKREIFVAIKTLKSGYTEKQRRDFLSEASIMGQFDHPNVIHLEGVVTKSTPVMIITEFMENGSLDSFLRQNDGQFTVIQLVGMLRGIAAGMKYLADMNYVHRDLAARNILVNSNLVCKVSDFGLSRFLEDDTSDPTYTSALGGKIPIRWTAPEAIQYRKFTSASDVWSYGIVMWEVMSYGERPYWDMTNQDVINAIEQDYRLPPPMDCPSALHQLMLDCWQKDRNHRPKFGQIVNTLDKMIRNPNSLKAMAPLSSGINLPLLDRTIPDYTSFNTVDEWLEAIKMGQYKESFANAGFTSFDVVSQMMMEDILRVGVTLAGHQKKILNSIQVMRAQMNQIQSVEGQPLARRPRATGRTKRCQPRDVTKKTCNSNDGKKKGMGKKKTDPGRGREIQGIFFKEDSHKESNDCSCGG

Chain of Ephrin type-A receptor 7 (Homo sapiens) (Q15375 28-998 limits assumed): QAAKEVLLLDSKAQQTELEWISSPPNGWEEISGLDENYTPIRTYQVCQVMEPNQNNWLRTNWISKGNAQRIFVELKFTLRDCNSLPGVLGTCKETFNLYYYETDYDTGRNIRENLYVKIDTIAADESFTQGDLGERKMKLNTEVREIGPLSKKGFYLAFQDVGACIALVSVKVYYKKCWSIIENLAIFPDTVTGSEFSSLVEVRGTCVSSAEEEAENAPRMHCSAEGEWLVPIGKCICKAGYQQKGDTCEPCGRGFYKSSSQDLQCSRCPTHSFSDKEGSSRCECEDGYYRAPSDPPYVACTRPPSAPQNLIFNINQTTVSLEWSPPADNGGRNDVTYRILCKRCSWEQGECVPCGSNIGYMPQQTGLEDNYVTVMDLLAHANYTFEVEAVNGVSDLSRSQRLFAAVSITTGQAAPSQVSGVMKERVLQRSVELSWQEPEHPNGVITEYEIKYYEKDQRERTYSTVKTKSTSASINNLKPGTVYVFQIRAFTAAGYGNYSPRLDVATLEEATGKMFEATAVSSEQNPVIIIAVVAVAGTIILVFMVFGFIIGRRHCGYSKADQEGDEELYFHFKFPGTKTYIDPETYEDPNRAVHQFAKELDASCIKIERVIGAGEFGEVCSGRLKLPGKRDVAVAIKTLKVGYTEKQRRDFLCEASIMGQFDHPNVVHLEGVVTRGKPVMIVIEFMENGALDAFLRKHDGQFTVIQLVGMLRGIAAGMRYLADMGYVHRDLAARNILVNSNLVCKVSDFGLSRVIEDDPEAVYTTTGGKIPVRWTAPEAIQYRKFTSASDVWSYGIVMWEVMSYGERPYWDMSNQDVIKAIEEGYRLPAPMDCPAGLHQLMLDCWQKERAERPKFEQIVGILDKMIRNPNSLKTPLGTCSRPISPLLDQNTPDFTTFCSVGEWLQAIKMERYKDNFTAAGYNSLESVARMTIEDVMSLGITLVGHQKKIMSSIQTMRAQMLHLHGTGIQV
Chain of Ephrin type-A receptor 5 (Homo sapiens) (P54756 whole entry): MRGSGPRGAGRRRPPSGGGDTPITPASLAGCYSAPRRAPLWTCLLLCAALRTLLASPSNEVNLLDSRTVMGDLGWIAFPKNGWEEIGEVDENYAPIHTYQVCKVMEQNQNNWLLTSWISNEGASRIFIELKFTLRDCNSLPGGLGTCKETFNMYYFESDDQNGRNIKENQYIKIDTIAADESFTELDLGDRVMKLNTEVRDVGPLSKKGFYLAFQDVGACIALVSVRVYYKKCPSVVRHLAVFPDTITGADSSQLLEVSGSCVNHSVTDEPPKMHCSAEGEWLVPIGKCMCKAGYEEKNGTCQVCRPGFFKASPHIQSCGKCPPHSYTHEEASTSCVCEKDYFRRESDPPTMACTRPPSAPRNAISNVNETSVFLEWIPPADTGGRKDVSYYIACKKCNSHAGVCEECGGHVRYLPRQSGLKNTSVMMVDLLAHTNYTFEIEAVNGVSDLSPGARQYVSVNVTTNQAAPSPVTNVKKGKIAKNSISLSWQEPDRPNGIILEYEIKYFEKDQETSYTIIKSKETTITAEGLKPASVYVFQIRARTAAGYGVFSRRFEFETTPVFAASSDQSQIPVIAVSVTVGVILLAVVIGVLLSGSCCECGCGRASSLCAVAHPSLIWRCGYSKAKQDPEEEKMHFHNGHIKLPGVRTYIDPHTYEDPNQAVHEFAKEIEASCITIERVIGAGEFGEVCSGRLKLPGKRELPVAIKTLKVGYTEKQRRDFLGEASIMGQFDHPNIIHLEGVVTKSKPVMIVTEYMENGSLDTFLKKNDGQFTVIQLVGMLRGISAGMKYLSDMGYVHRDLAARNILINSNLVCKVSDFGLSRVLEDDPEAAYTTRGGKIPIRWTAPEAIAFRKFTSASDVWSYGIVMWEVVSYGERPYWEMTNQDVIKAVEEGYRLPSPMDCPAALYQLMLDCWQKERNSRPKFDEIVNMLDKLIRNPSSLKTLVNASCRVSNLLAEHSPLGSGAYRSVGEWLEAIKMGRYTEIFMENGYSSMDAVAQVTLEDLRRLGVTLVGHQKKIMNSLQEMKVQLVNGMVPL
Chain of Focal adhesion kinase 1 (Homo sapiens) (Q05397 2-1052 limits assumed): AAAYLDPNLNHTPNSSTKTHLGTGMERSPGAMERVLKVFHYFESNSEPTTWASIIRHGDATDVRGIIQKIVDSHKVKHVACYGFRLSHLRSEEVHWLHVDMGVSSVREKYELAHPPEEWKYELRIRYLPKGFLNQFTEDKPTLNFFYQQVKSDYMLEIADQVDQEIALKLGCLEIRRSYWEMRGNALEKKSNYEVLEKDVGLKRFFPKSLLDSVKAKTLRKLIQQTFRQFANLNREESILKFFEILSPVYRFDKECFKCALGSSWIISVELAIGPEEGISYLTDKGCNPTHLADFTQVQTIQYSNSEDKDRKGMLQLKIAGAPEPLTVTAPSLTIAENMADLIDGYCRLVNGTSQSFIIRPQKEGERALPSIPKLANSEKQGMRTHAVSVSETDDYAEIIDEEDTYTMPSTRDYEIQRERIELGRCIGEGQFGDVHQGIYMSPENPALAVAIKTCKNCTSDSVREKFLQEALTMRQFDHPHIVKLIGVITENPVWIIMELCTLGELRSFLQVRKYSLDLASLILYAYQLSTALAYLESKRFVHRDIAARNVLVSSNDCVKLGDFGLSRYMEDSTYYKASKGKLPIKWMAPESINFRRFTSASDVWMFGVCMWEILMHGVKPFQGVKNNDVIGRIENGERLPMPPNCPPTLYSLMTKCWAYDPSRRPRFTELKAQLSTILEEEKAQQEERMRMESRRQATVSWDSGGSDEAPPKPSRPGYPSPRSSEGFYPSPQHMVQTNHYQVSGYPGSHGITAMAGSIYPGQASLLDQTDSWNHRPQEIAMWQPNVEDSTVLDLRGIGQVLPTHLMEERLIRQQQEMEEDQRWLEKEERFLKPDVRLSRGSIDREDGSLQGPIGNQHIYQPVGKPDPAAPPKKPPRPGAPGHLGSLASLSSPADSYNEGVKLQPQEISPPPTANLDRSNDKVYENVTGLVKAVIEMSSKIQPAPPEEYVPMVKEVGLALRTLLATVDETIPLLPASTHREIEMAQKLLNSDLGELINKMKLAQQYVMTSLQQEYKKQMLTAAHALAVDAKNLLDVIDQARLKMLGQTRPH

Row | SMILES | residual activity [1] [%] | residual activity [2] [%] | residual activity [3] [%] | residual activity [4] [%] | residual activity [5] [%] | residual activity [6] [%] | residual activity [7] [%] | residual activity [8] [%] | residual activity [9] [%] | residual activity [10] [%] | residual activity [11] [%] | residual activity [12] [%] | residual activity [13] [%]
1 | O=C1C(Cl)=C(N2C(=O)CCC2=O)C(=O)c2ccccc21 | 89 | 119 | 96 | 99 | 92 | 96 | 92 | 93 | 93 | 81 | 93 | – | –
2 | COc1cc2c(cc1OC)-c1n[nH]c(Nc3cccc(F)c3)c1C2 | 42 | 103 | 43 | – | 64 | 69 | 26 | 43 | 77 | 35 | – | 83 | 64
